# Source: PubChem BioAssay (National Center for Advancing Translational Sciences (NCATS))
# Hits are enriched below; roughly 12% of the tested compounds scored in any of these assays.
# HP1b chromo inh = blocks HP1-beta chromodomain binding to methylated histone tails. P83916. AlphaScreen HP1-beta / biotin-H3K9me3 peptide binding. Potency, µM (titrated, usually from 114 µM), for the others: at the top dose activity change, negative = inhibition, hits mostly inhibitors. actives 0.56% (n = 390,000). AID 540317; note: nearly all actives have a fitted effect of over 70% in size
#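 HP1-beta protein (50 nM final) preincubated 30 min at room temperature with biotinylated H3(1-18)K9me3 peptide (50 nM) in PBS pH 7.4, 0.01% Tween-20, then compound added for 30 min. AlphaScreen streptavidin donor/nickel chelate acceptor beads (10 ug/mL final), 30 min dark, luminescence read.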
# Sfp PPTase inh = blocks B. subtilis Sfp PPTase activity; Biochemical Sfp PPTase activity, qHTS; Potency, µM, inactives show largest response in the series, negative = inhibition, usual class: inhibitors; actives 3.5% (n = 310,000); AID 1490;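 note: the enzyme is Sfp with the accession as filed and its product quenches rhodamine fluorescence; 0% = enzyme reaction without inhibitor and -100% = no enzyme wells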
#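 After 15 min at room temperature with compound, 15 nM Sfp received 5 uM rhodamine-CoA plus 12.5 uM BHQ-2-ybbR (50 mM Hepes pH 7.6, 10 mM MgCl2). Rate came from the fluorescence difference over 30 min, ex 525/em 598 nm.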
# L3MBTL1 block = inhibitors of human L3MBTL1; AlphaScreen L3MBTL1–H3K9me1 peptide binding; actives 0.66% (n = 230,000); Potency, µM (series often up to 57.1 µM), for the others: top-dose activity, negative = inhibition, actives largely listed as inhibitors; Q9Y468; note: % is set by controls: 0 for no effect and ±100 for the full control effect; nearly all actives have a fitted effect of over 60% in size
#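 L3MBTL1 (50 nM) pre-complexed 30 min with biotinylated H3(1-15)K9me1 peptide (75 nM), then compounds added for 30 min at room temperature; AlphaScreen streptavidin donor/nickel chelate acceptor beads (10 ug/mL final) read after 30 min dark incubation.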
# BAZ2B inh = inhibitors of human BAZ2B bromodomain. AlphaScreen BAZ2B-H3K14Ac peptide displacement. actives 4.4% (n = 360,000). Potency, µM (titrated, usually from 114 µM), inactives show at the top dose activity change, negative = inhibition, usual class: inhibitors. Q9UIF8; note: % is set by controls: 0 for no effect and ±100 for the full control effect; nearly all actives have a fitted effect of over 60% in size
#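 Protein-peptide AlphaScreen: BAZ2B 50 nM, b-H3K14Ac 50 nM, 1x PBS pH 7.4 + 0.01% Tween-20. Preincubation 30 min RT; cpd 30 min RT (top 110 uM); beads 20 min RT, light-protected.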
# G9a inh = inhibitors of human histone lysine methyltransferase G9a | actives 8.8% (n = 350,000) | Q96KQ7 | AID 504332 | G9a H3K9 monomethylation, AlphaScreen, 2 h | Potency, µM (doses to about 102 µM), for the others: at the top dose activity, negative = inhibition, hits mostly inhibitors; note: % is set by controls: 0 for no effect and ±100 for the full control effect; nearly all actives have a fitted effect of over 75% in size
#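 AlphaScreen read-out: biotin-H3K9 peptide (500 nM) methylation by 20 nM enzyme with 20 uM SAM, 2 h at room temperature after 15 min compound preincubation; anti-monomethyl H3K9 antibody plus donor/acceptor beads, 10 min dark.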
# JMJD2A Tudor inh = blocks the human JMJD2A Tudor domain; O75164; AlphaScreen JMJD2A-Tudor / H3K4me3 peptide binding; Potency, µM (titrated, usually from 114 µM), without a hit: at the top dose activity change, negative = inhibition, actives largely listed as inhibitors; actives 4.4% (n = 390,000); AID 504339; note: % is set by controls: 0 for no effect and ±100 for the full control effect; nearly all actives have a fitted effect of over 50% in size
# Target sequence (O75164 whole entry, looked up, the tested form may be a part): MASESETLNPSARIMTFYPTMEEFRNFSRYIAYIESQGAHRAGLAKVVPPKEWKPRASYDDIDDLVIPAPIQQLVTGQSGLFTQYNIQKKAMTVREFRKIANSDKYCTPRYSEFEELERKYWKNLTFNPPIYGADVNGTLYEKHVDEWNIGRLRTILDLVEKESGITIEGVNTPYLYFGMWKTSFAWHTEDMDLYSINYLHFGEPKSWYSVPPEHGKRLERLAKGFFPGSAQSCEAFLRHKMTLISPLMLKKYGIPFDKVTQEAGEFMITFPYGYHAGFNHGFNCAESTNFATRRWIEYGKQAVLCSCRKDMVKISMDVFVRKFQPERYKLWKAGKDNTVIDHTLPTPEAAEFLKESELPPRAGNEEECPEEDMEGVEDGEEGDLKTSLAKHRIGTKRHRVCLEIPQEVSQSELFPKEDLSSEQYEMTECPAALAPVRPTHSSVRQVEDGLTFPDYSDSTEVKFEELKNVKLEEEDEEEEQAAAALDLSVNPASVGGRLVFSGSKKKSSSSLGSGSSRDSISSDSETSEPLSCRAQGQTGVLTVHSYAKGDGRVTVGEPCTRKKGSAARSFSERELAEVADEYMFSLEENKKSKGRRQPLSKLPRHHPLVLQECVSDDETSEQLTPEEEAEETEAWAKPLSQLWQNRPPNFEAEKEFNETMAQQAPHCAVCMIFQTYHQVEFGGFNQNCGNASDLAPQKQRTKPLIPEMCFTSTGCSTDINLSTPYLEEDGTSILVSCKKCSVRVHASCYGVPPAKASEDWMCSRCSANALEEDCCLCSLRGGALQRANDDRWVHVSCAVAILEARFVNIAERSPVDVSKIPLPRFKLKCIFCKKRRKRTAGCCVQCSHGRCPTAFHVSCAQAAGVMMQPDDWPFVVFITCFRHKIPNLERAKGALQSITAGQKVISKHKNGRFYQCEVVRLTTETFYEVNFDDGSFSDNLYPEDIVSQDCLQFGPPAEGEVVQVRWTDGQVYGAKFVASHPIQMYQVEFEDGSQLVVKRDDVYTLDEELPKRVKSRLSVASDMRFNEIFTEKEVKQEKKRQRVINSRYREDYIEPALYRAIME
# The depositor's hits bear a star; u = inconclusive; x = not tested or not shown; [ ] = another dose, or the depositor's remark. Calls come from the whole dose curve; as a rule, active = well fitted curve in the direction sought with a large enough effect; inconclusive = small, poorly fitted or top-dose-only effect, or another doubt; inactive = no such curve, though single readings can be large; an effect the other way counts as inactive or inconclusive. Potency is the fitted concentration of half-maximal effect.
SMILES,HP1b chromo inh,Sfp PPTase inh,L3MBTL1 block,BAZ2B inh,G9a inh,JMJD2A Tudor inh
Cc1cccc2sc(NNC(=O)c3ccc(S(=O)(=O)N4CC(C)CC(C)C4)cc3)nc12 (stereo not drawn),-16%,u,u,8.9µM*,50µM*,22µM*
O=C(N/N=C/c1ccoc1)c1ccc(Br)cc1,15%,-7%,x,u,53%,-30%
CC1C=CC(C)C(C(=O)O)C1C(=O)O (stereo not drawn),-5%,15%,x,50µM*,u,45µM*
CC#CCN1c2ccccc2[C@]23C[C@@H](C(=O)OC)N(C(=O)CC(C)C)C2=NC(C(=O)OC)=C(C(=O)OC)[C@H]13,x,29%,x,x,x,x
COc1ccc(N2CCN(c3cc(C)c4ccc(C)cc4n3)CC2)cc1,u,-7%,u,-38%,8.9µM*,u
CCOc1ccc(-c2c(C)nn3c(C)c(C(=O)Nc4cccc(Cl)c4C)cnc23)cc1OCC,17%,x,x,-14%,-2%[59 µM],-18%
NNC(=S)NCCc1ccccc1,2%,8%,-2%,u,12%[12.7 µM],u
COc1ccc(N2CC3=C(C2=O)C(c2ccc(O)c(OC)c2)NC(=O)N3C)cc1 (stereo not drawn),24%,x,x,-18%,12%[59 µM],-6%
O=C(Nc1cccc(Cl)c1)N1Cc2ccccc2Oc2ncccc21,20%,x,x,-16%,-5%[59 µM],-8%
CCCCCC(O)CCc1n[nH]c(=S)n1-c1ccccc1 (stereo not drawn),13%,-5%,-1%,5%[57.1 µM],8.9µM*,20µM*
O=[N+]([O-])c1cc(/C=N\Nc2nc(-c3ccccc3)cs2)ccc1O,u,50µM*,x,13µM*,11µM*,u
Nc1ccc(/C=C/c2ccc(N)cc2S(=O)(=O)O)c(S(=O)(=O)O)c1,x,-20%,x,x,u,x
Cn1c(SCc2cccc(Br)c2)nnc1-c1ccccn1,31%,4%,-9%,u,19%[12.7 µM],-2%
S=C(NCc1ccco1)NCc1ccco1,35µM*,x,x,x,x,56µM*
Cc1ccc(C)c(Cn2c(SCC(=O)N(C)Cc3ccccc3)nc3ccccc32)c1,36%,x,x,-14%,4%[12.7 µM],-4%
N#CC1=C(N)SC(N)=C(C#N)C1c1ccnc2ccccc12,18%,16µM*,-4%,u,2.5µM*,56µM*
Cc1ccc(-n2ncc(C(=O)NCc3ccc4c(c3)OCO4)c2C2CCN(C(=O)OC(C)(C)C)CC2)cc1C,-21%,x,x,-8%[57.1 µM],u,-32%
CC1CCc2c(sc(NC(=O)C3CCCO3)c2C#N)C1 (stereo not drawn),28%,7%,0%,-4%,-1%,-6%
O=C1CS/C(=N/N=C2C3CC4CC(C3)CC2C4)N1,31%,24%,12%,2%,-12%,0%
CC1=C(C(=O)Nc2ccccc2)C(c2ccco2)C(C#N)=C(SCc2ccccc2)N1 (stereo not drawn),x,4%,x,-32%,u,x
O=S(=O)(N/N=C\c1cccnc1)c1ccccc1,30%,24%,4%,-1%,10µM*,-18%
N#Cc1nc(COc2ccc(Br)cc2)oc1NCCN1CCOCC1,13%,3%,-7%,u,50µM*,-27%
O=C1Nc2ccc(Br)cc2/C1=C/C(=O)c1ccc2c(c1)OCO2,-13%,56µM*,-26%,u,10µM*,u
C/C(=C\C=C(C#N)C#N)c1cc(C#N)c(N)o1,u,-8%,-21%,25µM*,20µM*,u
CCc1ccc(-n2nc3cc(C)c(NC(=O)c4ccccc4C)cc3n2)cc1,8%,x,x,u,7.9µM*,89µM*
SMILES,HP1b chromo inh,Sfp PPTase inh,L3MBTL1 block,BAZ2B inh,G9a inh,JMJD2A Tudor inh
COc1cc(NC(=O)c2ccc(F)cc2)c(OC)cc1NC(=O)CN1CCCCC1,16%,-10%,x,-18%,50µM*,-19%
COc1ccc(C2c3ccc4ccccc4c3Oc3ncn4nc(Cc5ccccc5)nc4c32)cc1OC (stereo not drawn),9%,2%,4%,-9%,7.1µM*,-5%
Cc1c(Cl)cccc1NC(=O)CCN1CCCCC1,20%,7%,0%,-4%,u,-1%
O=S(=O)(c1ccc(F)cc1)N1CCN(c2nc(-c3ccccc3)nc3ccccc23)CC1,1%,x,x,x,x,-31%
Cn1c(=O)c(-c2cc(Br)ccc2N)nc2ccccc21,-20%,-19%,x,-17%,50µM*,u
COc1ccc(NC(C)=O)cc1NC(=O)c1cccc(S(=O)(=O)N2CCN(Cc3ccccc3)CC2)c1,7%,x,-11%,-6%,-1%[0.501 µM],-26%
CC(=O)N1CCN(C(=S)c2cccc([N+](=O)[O-])c2)CC1,-3%,-15%,0%,1%,u,-4%
CCc1cccc(NC(=O)c2nnn(Cc3ccc(SC)cc3)c2N)c1,20%,x,x,-1%,-2%[59 µM],-18%
CSc1ccc(S(=O)(=O)N2CCN(Cc3ccc4c(c3)OCO4)CC2)cc1,44%,1%,2%,-6%,79µM*,-11%
CCc1ccc(N=C2NC(=O)/C(=C/c3cc(Br)c(OCC(=O)O)c(OC)c3)S2)cc1,u,2%,u,50µM*,50µM*,50µM*
CCN(CC)c1ccc(NC(=O)C2CCCN(S(=O)(=O)c3cnc[nH]3)C2)c(C)c1 (stereo not drawn),-5%,-27%,x,-5%,35µM*,u
COc1cc(NC(=O)Cc2cccs2)cc(OC)c1,u,14%,-4%,14%,11%[59 µM],-15%[11.4 µM]
CN(CCCCCCN(C)Cc1ccccc1O)Cc1ccccc1O,u,u,-13%,50µM*,x,20µM*
CC(C)C(=O)N/N=C/c1ccc(OCc2ccccc2)cc1,14%,8%,-3%,3%,-5%,-13%[57.1 µM]
CC(C)(C)C(=O)N1CCN(c2ccc([N+](=O)[O-])cc2Cl)CC1,30%,x,x,x,x,-20%
CSc1nnc(-c2ccc(S(=O)(=O)N3CCOCC3)cc2)n1C,44%,16%,x,-17%,22µM*,-3%
O=C1COc2cc(S(=O)(=O)CCC(=O)N3CCN(c4cccc(Cl)c4)CC3)c(Cl)cc2N1,30%,x,x,-2%,-3%[59 µM],-8%
c1coc(CNc2nc(N3CCCCC3)nc3ccccc23)c1,2%,u,-3%,u,u,-26%
